Positions of bridges follow the written chain, without caps; N, C: chain ends. Non-standard residues stand in square brackets, D forms with d. Residues, ends and D or L forms follow the SMILES beside them. ξ: configuration not given here. *: point of attachment. Octanoyl(6-Me) = CCC(C)CCCCC(=O)*; ξThr(3R) = C[C@@H](O)C(N)C(=O)O; dDab = NCC[C@@H](N)C(=O)O; Dab = NCC[C@H](N)C(=O)O
assay: qHTS profiling of the MIPE4 collection as inhibitors of Plasmodium falciparum (DD2) proliferation (AID 743345); conditions: P. falciparum Dd2 in erythrocytes, SYBR Green DNA, 72 h; at 28.5 µM (top of the series) unless noted
From the text: Plasmodium falciparum is a virulent malarial parasite that kills 1-2 million people worldwide each year. Transmitted by mosquitoes, the sporozoite form of the parasite enters the blood stream to infect hepatocytes, where they become merozoites that infect red blood cells (erythrocytes). Within erythrocytes, merozoites begin a […] cycle of growth and division, after which the parasite is released to infect new red blood cells. Gametocytes, which form within erythrocytes as well, circulate in the bloodstream and are ingested by the mosquito, thereby completing the life cycle. To profile malarial isolates for differential chemical responses and to identify inhibitors of malarial growth, an assay that measures P. falciparum growth and replication within erythrocytes was employed. This assay uses a DNA binding fluorescent dye (SYBR Green) to detect parasite DNA following cell lysis. Because mature erythrocytes lack DNA, only Plasmodium-derived DNA is detected.
The SYBR Green viability assay was adapted from a method described previously (Plouffe et al., 2008). For screening 3 ul culture medium was dispensed into 1536 well black clear bottom plates (Aurora Biotechnologies) using a Multidrop Combi (Thermo Fisher Scientific Inc.), 23 nL compounds in DMSO were added by a pin tool (Kalypsys), and 5 ul of erythrocytes infected with P. falciparum (0.3% parasitemia, 2.5% hematocrit final concentration) were added. The plates were incubated at 37 C in a humidified incubator in 5% CO2 for 72 h, and 2 ul lysis buffer (20 mM Tris HCl, 10 mM EDTA, 0.16% saponin, 1.6% triton X, 10X SYBR Green I supplied as 10,000X […] by Invitrogen) was added to each well. The plates were mixed for 25 sec with gentle shaking and incubated overnight at room temperature in the dark. The following morning, fluorescence intensity at 485(14) nm excitation and 535(25) nm emission wavelengths was measured on an EnVision (Perkin Elmer) plate reader. Plate reads were normalized relative to the control inhibitor (0.29 uM artemisinin) and vehicle (DMSO) wells present on each plate and then corrected by an algorithm using vehicle-only control plates at the beginning and end of the compound plate stack.

Compound	parasite growth remaining, % of DMSO control (lower = more inhibition)
OCCNC1CCCc2c1[nH]c1ccc(-c3ccccc3)cc21 (stereo not given)	15.7%
c1cncc(CN2CCC(n3ncc4c(N5CCOCC5)nc(-c5ccc6[nH]ccc6c5)nc43)CC2)c1	6.76%
O=C(Nc1ccc(Oc2ccnc3[nH]ccc23)c(F)c1)c1cccn(-c2ccc(F)cc2)c1=O	69.1%
CC(=O)[C@]1(O)Cc2c(O)c3c(c(O)c2[C@@H](O[C@H]2C[C@H](N)[C@@H](O)[C@H](C)O2)C1)C(=O)c1ccccc1C3=O	46.3%
O=C(CN1C(=O)C2(CCCC2)NC[C@H]1c1cc(F)cc(F)c1)Nc1ccc2c(c1)C[C@@]1(C2)C(=O)Nc2ncccc21	86.9%
Nc1ccc(C(=O)Nc2cccc(-c3nc(N4CCOCC4)c4oc5ncccc5c4n3)c2)cn1	6.97%
CCCCCCCCCCCCc1ccc(S(=O)(=O)Nc2nncs2)cc1	92.3%
O=C(Nc1cc2cc[nH]c2cn1)c1ccccc1	88%
COC(=O)C1C2CC3c4[nH]c5cc(OC)ccc5c4CCN3CC2CC(OC(=O)c2cc(OC)c(OC)c(OC)c2)C1OC (stereo not given)	39.3%
C[C@H](NC(=O)C(C#N)=Cc1cccc(Br)n1)c1ccccc1	86.2%
N#CC(=C(N)Sc1ccc(N)cc1)c1ccccc1C(F)(F)F	69.5%
CCC(C)CCCCC(=O)N[C@@H](CCN)C(=O)NC(C(=O)N[C@H](CCN)C(=O)N[C@@H]1CCNC(=O)C([C@@H](C)O)NC(=O)[C@@H](CCN)NC(=O)[C@@H](CCN)NC(=O)[C@@H](CC(C)C)NC(=O)[C@H](Cc2ccccc2)NC(=O)[C@H](CCN)NC1=O)[C@@H](C)O (stereo partly drawn) ({Octanoyl(6-Me)}-[Dab][ξThr(3R)][dDab][dDab][Dab]F[dL][dDab][dDab][ξThr(3R)]; lactam 4-C)	124%
Cc1cc(C(=O)NOCCO)c(Nc2ccc(I)cc2F)n(C)c1=O	87.7%
Nc1nc2c(c(=O)[nH]1)N(C=O)[C@H](CNc1ccc(C(=O)N[C@@H](CCC(=O)O)C(=O)O)cc1)CN2	96.2%
c1ccc(CNc2nc(NCc3ccccc3)c3ccccc3n2)cc1	7.99%
C[C@H](NCc1ccc(OCc2cccc(F)c2)cc1)C(N)=O	6.14%
O=C(Nc1cccc(Nc2ncc(Br)c(NCCc3cnc[nH]3)n2)c1)N1CCCC1	13.6%
CC(C)(O)[C@H]1CC[C@@](C)([C@H]2[C@@H](O)C[C@@]3(C)[C@@H]4C[C@H](O[C@@H]5O[C@H](CO)[C@@H](O)[C@H](O)[C@@H]5O)[C@H]5C(C)(C)[C@@H](O[C@@H]6OC[C@@H](O)[C@H](O)[C@@H]6O)CC[C@@]56C[C@@]46CC[C@]23C)O1	135%
C=C1C(=O)O[C@H]2[C@@H]1CCC(C)=CCC[C@@]1(C)O[C@@H]21	75.8%
C#C[C@]1(O)CC[C@@H]2[C@@H]3CCC4=CC(=O)CC[C@@H]4[C@H]3CC[C@@]21CC	79.2%

Compound	parasite growth remaining, % of DMSO control (lower = more inhibition)
COc1cc(C)c(C=CC(C)=CC=CC(C)=CC(=O)O)c(C)c1C	115%
Cc1cnc(Nc2ccc(CN3CCOCC3)cc2)nc1Nc1cccc(S(=O)(=O)NC(C)(C)C)c1	8.36%
COc1cc(C(=O)NC2CCN(C)CC2)ccc1Nc1ncc2c(n1)N(C1CCCC1)CCC(=O)N2C(C)C	7.51%
N#Cc1cc(NC(=O)Nc2nnc(-c3ccncc3)s2)ccc1-c1cn[nH]c1	101%
COC1=C(OC)C(=O)C(CC=C(C)CCC=C(C)CCC=C(C)CCC=C(C)CCC=C(C)CCC=C(C)CCC=C(C)CCC=C(C)CCC=C(C)CCC=C(C)C)=C(C)C1=O	46.1%
O=C(NNC(=O)c1ccc(CNS(=O)(=O)c2ccc(F)c(Cl)c2)cc1)c1ccccc1	87.9%
CC(=O)N1CCN(c2ccc(OCc3nn(C)c(C)c3-c3cccc4c(CCCOc5cccc6ccccc56)c(C(=O)O)n(Cc5cccnc5)c34)cc2)CC1	9.41%
CN(C)CC(=O)N1CCC(c2ccc(NC(=O)c3ncc(C#N)[nH]3)c(C3=CCCCC3)c2)CC1	16.6%
C[C@H](NC(=O)[C@@H](O)c1cc(F)cc(F)c1)C(=O)N[C@@H]1C(=O)N(C)c2ccccc2-c2ccccc21	12.1%
NC[C@H]1O[C@H](O[C@H]2[C@@H](O)[C@@H](O[C@H]3O[C@H](CO)[C@@H](O)[C@H](N)[C@@H]3O)[C@H](N)C[C@@H]2N)[C@H](N)C[C@H]1O	92.9%
CC[C@H]1OC(=O)[C@H](C)[C@@H](O[C@H]2C[C@@](C)(OC)[C@@H](O)[C@H](C)O2)[C@H](C)[C@@H](O[C@@H]2O[C@H](C)C[C@H](N(C)C)[C@@H]2O)[C@](C)(OC)C[C@@H](C)C(=O)[C@H](C)[C@@H](O)[C@]1(C)O	44.2%
N=c1ccn2c(n1)O[C@H]1[C@@H](O)[C@@H](CO)O[C@H]12	119%
CC(=O)OCC(=O)[C@@]1(O)CC[C@H]2[C@@H]3CCC4=CC(=O)CC[C@]4(C)[C@@H]3C(=O)C[C@@]21C	93.2%
Cn1cc(CNCC2CCN(c3ncc(C(=O)NO)cn3)CC2)c2ccccc21	7.34%
O=C(O)CCCCCC(=O)NN=C1CCCC1	100%
C[C@H]1COc2c(N3CCN(C)CC3)c(F)cc3c(=O)c(C(=O)O)cn1c23	69.9%
CO[C@@H]1[C@@H](O)[C@H](O)[C@@H](n2c3c(Cl)cccc3c3c4c(c5c6cccc(Cl)c6[nH]c5c32)C(=O)NC4=O)O[C@@H]1CO	7.89%
C[C@H](O)[C@@H]1C(=O)N2C(C(=O)O)=C(S[C@@H]3CN[C@H](CNS(N)(=O)=O)C3)[C@@H](C)[C@@H]12	99.1%
CC[C@]12C=CCN3CC[C@@]4(c5cc([C@@]6(C(=O)OC)C[C@H]7C[C@@H](C(C)(F)F)CN(Cc8c6[nH]c6ccccc86)C7)c(OC)cc5N(C)[C@H]4[C@@](O)(C(=O)OC)[C@H]1OC(C)=O)[C@@H]32	12.3%
C[C@]12CC[C@@H]3c4ccc(O)cc4CC[C@H]3[C@H]1CC[C@H]2O	93.3%
